Results from PubChem BioAssay AID1159580 (chemical genetic matrix, 2015).
The whole screen tested about 5,500 compounds, of which about 2,000 (36%) were called active. Inconclusive results (about 18%) are left out. Rule as the data show it: active = normalized growth mostly below about 0.91 (no sharp cut-off); inconclusive = no clear call, values can overlap the other calls; inactive = mostly above about 0.92. The list shows a part of the results.

Assay: chemical genetic growth profiling, strain panel (AID 1159580);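 also: tested at 20 µM; growth read once vehicle control cultures reached saturation at 30 °C; 1 = growth at the plate median or of vehicle wells; lower values mean less growth of the strain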
Conditions: S. cerevisiae deletion strains, growth OD

Measured: normalized growth

Cn1c([N+](=O)[O-])cnc1COC(N)=O
inactive: locus YAL013W, strain DEP1, stronger effect = lower value 1.01 | locus YAL021C, strain ccr4, stronger effect = lower value 1.01 | locus YAL026C, strain drs2, stronger effect = lower value 1.02 | locus YAL030W, strain snc1, stronger effect = lower value 1 | locus YBL061C, strain skt5, stronger effect = lower value 1.01 | locus YBR009C, strain hhf1, stronger effect = lower value 0.978 | locus YBR021W, strain FUR4, stronger effect = lower value 1.02 | locus YBR023C, strain chs3, stronger effect = lower value 1.01 | locus YBR171W, strain sec66, stronger effect = lower value 1.01 | locus YBR229C, strain ROT2, stronger effect = lower value 1.01 | locus YBR231C, strain swc5, stronger effect = lower value 0.992 | locus YBR279W, strain paf1, stronger effect = lower value 1 | locus YCL011C, strain gbp2, stronger effect = lower value 1.01 | locus YCL016C, strain dcc1, stronger effect = lower value 1.01 | locus YCL029C, strain bik1, stronger effect = lower value 0.993 | locus YCL069W, strain vba3, stronger effect = lower value 0.987 | locus YCR088W, strain abp1, stronger effect = lower value 1.01 | locus YDL005C, strain med2, stronger effect = lower value 1.01 | locus YDL035C, strain GPR1, stronger effect = lower value 1.02 | locus YDL040C, strain nat1, stronger effect = lower value 0.997 | locus YDL074C, strain BRE1, stronger effect = lower value 1.02 | locus YDL101C, strain DUN1, stronger effect = lower value 1.02 | locus YDL134C, strain PPH21, stronger effect = lower value 1 | locus YDL185W, strain tfp1, stronger effect = lower value 0.978 | locus YDL192W, strain arf1, stronger effect = lower value 0.984 | locus YDR001C, strain nth1, stronger effect = lower value 1 | locus YDR069C, strain doa4, stronger effect = lower value 0.984 | locus YDR101C, strain arx1, stronger effect = lower value 0.986 | locus YDR137W, strain rgp1, stronger effect = lower value 1.04 | locus YDR150W, strain NUM1, stronger effect = lower value 1 | locus YDR159W, strain sac3, stronger effect = lower value 0.983 | locus YDR162C, strain NBP2, stronger effect = lower value 1.01 | locus YDR195W, strain ref2 1.01 | locus YDR297W, strain sur2, stronger effect = lower value 1.02 | locus YDR318W, strain mcm21, stronger effect = lower value 0.985 | locus YDR334W, strain swr1, stronger effect = lower value 1 | locus YDR335W, strain msn5, stronger effect = lower value 1.01 | locus YDR388W, stronger effect = lower value 0.992 | locus YDR392W, strain spt3, stronger effect = lower value 1.04 | locus YDR502C, strain sam2, stronger effect = lower value 0.989 | locus YEL003W, strain gim4, stronger effect = lower value 0.999 | locus YEL037C, strain rad23, stronger effect = lower value 0.998 | locus YEL061C, strain CIN8 (second series), stronger effect = lower value 1 | locus YEL061C, strain CIN8, stronger effect = lower value 1.01 | locus YER015W, strain faa2, stronger effect = lower value 1.01 | locus YER016W, strain bim1, stronger effect = lower value 1.02 | locus YER110C, stronger effect = lower value 0.988 | locus YER111C, strain swi4, stronger effect = lower value 0.998 | locus YER155C, strain BEM2 (second series), stronger effect = lower value 1.02 | locus YER155C, strain BEM2, stronger effect = lower value 1 | locus YER167W, strain BCK2, stronger effect = lower value 1.01 | locus YFR010W, strain ubp6, stronger effect = lower value 0.983 | locus YGL078C, strain dbp3, stronger effect = lower value 0.987 | locus YGL086W, strain mad1, stronger effect = lower value 0.998 | locus YGL167C, strain pmr1, stronger effect = lower value 1 | locus YGL173C, strain kem1, stronger effect = lower value 1 | locus YGL227W, strain vid30, stronger effect = lower value 1.01 | locus YGL240W, strain doc1, stronger effect = lower value 1 | locus YGL248W, strain PDE1, stronger effect = lower value 1.01 | locus YGL253W, strain hxk2, stronger effect = lower value 1.01 | locus YGR078C, strain PAC10, stronger effect = lower value 1.01 | locus YGR135W, strain pre9, stronger effect = lower value 0.983 | locus YGR252W, strain gcn5, stronger effect = lower value 0.981 | locus YHR013C, strain ard1, stronger effect = lower value 1.04 | locus YHR027C, strain rpn1, stronger effect = lower value 1.02 | locus YHR030C, strain SLT2, stronger effect = lower value 1.01 | locus YHR079C, strain IRE1 (second series), stronger effect = lower value 0.991 | locus YHR079C, strain IRE1, stronger effect = lower value 1 | locus YHR094C, strain hxt1, stronger effect = lower value 0.986 | locus YHR129C, strain ARP1, stronger effect = lower value 1 | locus YHR142W, strain chs7, stronger effect = lower value 1.01 | locus YHR200W, strain rpn10, stronger effect = lower value 0.986 | locus YIL066C, strain RNR3, stronger effect = lower value 1.02 | locus YIL073C, strain SPO22, stronger effect = lower value 1.03 | locus YIL125W, strain kgd1, stronger effect = lower value 0.987 | locus YIR030C, strain dcg1, stronger effect = lower value 0.994 | locus YJL092W, strain hpr5, stronger effect = lower value 1.01 | locus YJL095W, strain BCK1 (second series), stronger effect = lower value 1.01 | locus YJL095W, strain BCK1, stronger effect = lower value 1.02 | locus YJL115W, strain asf1, stronger effect = lower value 0.999 | locus YJL129C, strain trk1, stronger effect = lower value 1.02 | locus YJL134W, strain LCB3, stronger effect = lower value 1 | locus YJL154C, strain vps35, stronger effect = lower value 1.01 | locus YJL164C, strain tpk1, stronger effect = lower value 0.993 | locus YJL166W, strain qcr8, stronger effect = lower value 0.988 | locus YJL168C, strain set2, stronger effect = lower value 0.986 | locus YJL187C, strain SWE1 (second series), stronger effect = lower value 1.02 | locus YJR043C, strain POL32, stronger effect = lower value 1.02 | locus YJR066W, strain TOR1, stronger effect = lower value 0.954
